FMDV inh: foot and mouth disease virus antiviral activity. FMDV antiviral cell-based qHTS. Potency, µM (series often up to 57.9 µM), without a hit: at the top dose activity change, negative = inhibition, most hits filed as inhibitors. 410,000 compounds, 1.2% hits. AID 1159524; calls by dose curve; tested in HEK293T cells; also: read-out not given here; potency is read from the fitted curve at half-maximal effect; % is scaled to controls: 0 for no effect and ±100 for the full control effect; nearly all actives have a fitted effect of over 45% in size
HCMV inh: inhibitors of human cytomegalovirus; 410,000 compounds, 4.5% hits; AID 1259415; activity change, negative = inhibition, % at 57.5 µM; HFF cells, HCMV-luciferase reporter, 72 h; stronger effect = lower value; in the data active = activity change below about -60%; inconclusive = no clear call, values can overlap the other calls; inactive = above about -39%; also: % is scaled to controls: 0 for no effect and ±100 for the full control effect
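Two-dose cell screen: HFF monolayers treated with compounds and infected with luciferase-expressing HCMV at 1 PFU/cell, 72 h at 37C, then lysed for luciferase measurement.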
Lassa entry inh: Lassa virus entry inhibition; Lassa virus pseudotype entry inhibition, cell reporter; Potency, µM (titrated, usually from 37.9 µM), without a hit: at the top dose activity change, negative = inhibition, actives largely listed as inhibitors; 300,000 compounds, 1.2% hits; AID 540256; calls by dose curve; tested in HEK293 cells; also: potency is read from the fitted curve at half-maximal effect; % is scaled to controls: 0 for no effect and ±100 for the full control effect; nearly all actives have a fitted effect of over 50% in size
SARS PLpro yeast-1: SARS-CoV PLP inhibition in yeast. S. cerevisiae expressing SARS-CoV PLpro, growth rescue. Potency, µM (series often up to 32.9 µM), without a hit: at the top dose activity, positive = growth rescue, hits mostly activators. 330,000 compounds, 0.19% hits; calls by dose curve; also: potency is read from the fitted curve at half-maximal effect; 0% is about no effect; nearly all actives have a fitted effect of over 55% in size
MARV entry inh: Marburg virus entry inhibition | Marburg virus pseudotyped entry inhibition, cell reporter | Potency, µM (titrated, usually from 37.8 µM), inactives show top-dose activity change, negative = inhibition, actives largely listed as inhibitors | 300,000 compounds, 1.8% hits | AID 540276; calls by dose curve; tested in HEK293 cells; also: potency is read from the fitted curve at half-maximal effect; % is scaled to controls: 0 for no effect and ±100 for the full control effect
HCV inh: HCV inhibition. AID 651820. Huh7.5.1 HCVcc-Cre infection, luciferase reporter, 44 h. 340,000 compounds, 3.4% hits. Potency, µM (doses to about 41.8 µM), for inactives: at the top dose activity change, negative = inhibition, hits mostly inhibitors; active = well fitted inhibition curve with a large enough effect; inconclusive = small, poorly fitted or top-dose-only effect, or another doubt; inactive = no such curve, though single readings can be large or run the other way; also: potency is read from the fitted curve at half-maximal effect; % is scaled to controls: 0 for no effect and ±100 for the full control effect
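Luciferase read-out (15 sec integration) after a 15 min room-temperature substrate step quantifies HCVcc-Cre infection. Cells, 1,000 per well, had compound added 4 h post-plating, then virus at ~0.5 moi, and were cultured 44 h.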
SARS PLpro yeast-2: Rescues yeast growth by inhibiting SARS-CoV PLpro; shares compounds with SARS PLpro yeast-1; yeast expressing SARS-CoV PLpro, growth phenotype rescue; calls only; 1,000 compounds, 19% hits; AID 652038; call rule not given here
Starred values were filed as active, the others as inactive; i = inactive; ? = inconclusive; . = not tested or not shown; + = active, no number; ! = a repeat was not active; [ ] = remark or other dose. Most compounds without a hit are left out; they make up all but 8% or so of the library.

SMILES | FMDV inh | HCMV inh | Lassa entry inh | SARS PLpro yeast-1 | MARV entry inh | HCV inh | SARS PLpro yeast-2
Cc1cc(C)nc(N2CCCC(C(=O)NCCc3ccc(F)cc3)C2)n1 (centres undefined) | 22.8% | -2.6 | 3.2% | ? | 11.6% | -7.1% | +
Cc1cc(NC(c2ccc(Cl)cc2)c2ccc3cccnc3c2O)no1 (centres undefined) | -18.6% | -97.7* | ? | ? | ? | 2.51µM* | i
CCOC(=O)N1CCN(CC(O)COCc2ccccc2)CC1 (centres undefined) | -7.7% | 96.0 | 12.8% | ? | 3.2% | 5.0% | i
CCCN1CCN(C(=O)c2noc3c2COc2ccc(C)cc2-3)CC1 | -20.7% | 15.3 | . | ? | . | 6.1% | i
O=C(NC1CCCCC1)/C(=N\O)c1ccccn1 | . | 33.4 | 18.3% | ? | 10.0% | 16.5% | i
Cc1ccccc1NC(=S)NC(=O)c1cncc(Br)c1 | -11.4% | -10.7 | ? | 11.2% | ? | -5.2% | .
O=C(CCCCCN1C(=O)C2C3C=CC(C3)C2C1=O)Nc1nccs1 (centres undefined) | -9.0% | 18.8 | . | ? | . | 2.1% | .
CCCCCCN1C(=O)CC[C@@]23C1=NC(C(=O)OC)=C(C(=O)OC)[C@@H]2N(Cc1ccccc1)c1ccccc13 | . | . | . | . | -28.3%[14.2 µM] | . | .
Cc1cc(C)cc(NC(=O)N2CCN(S(C)(=O)=O)CC2)c1 | -8.7% | 10.9 | 1.1% | -0.2% | 6.0%[46.1 µM] | 3.4% | .
Cc1cc(C(=O)Nc2ccccc2-c2nc(CNC(=O)c3ccccc3Cl)c(C)o2)c(C)o1 | 15.6% | . | . | . | . | . | .
Cc1cccc2sc(NNC(=O)c3ccc(S(=O)(=O)N4CC(C)CC(C)C4)cc3)nc12 (centres undefined) | ? | -99.4* | ? | 3.98µM* | ? | ? | +
CN(CCO)C(=O)c1cn(C2CCCN(Cc3ccc4ccccc4c3)C2)nn1 (centres undefined) | -22.1% | . | . | . | . | . | .
CC(=O)OC[C@H]1O[C@H](CC=NOC[C@@H](C)[C@H](OCc2ccccc2)C(C)C)C=C[C@@H]1OC(C)=O | . | . | . | . | -9.9%[14.2 µM] | . | .
O=C(/C=C/c1cccc(Br)c1)NC1CCN(Cc2ccccc2)CC1 | ? | ? | 27.5%[46.1 µM] | -1.3% | ? | ? | .
O=C1/C(=C\c2ccco2)SC(=S)N1c1ccc(O)cc1 | -3.0% | -13.2 | -27.2% | . | ? | 32.2% | i
Cc1cc(=O)[nH]c(N/N=C/c2c(O)n(-c3ccccc3)c(=O)c3ccccc23)n1 | -21.5% | 87.6 | 12.4% | ? | 2.9% | 15.4% | i
COc1cccc(/C=N/NC(=O)C(=O)Nc2ccccc2OC(F)(F)C(F)F)c1O | -27.5% | -93.5* | ? | 3.55µM* | 8.91µM* | ? | i
CN1CCN(c2ncnc3c2cnn3-c2cccc(Cl)c2)CC1 | -2.3% | 71.1 | ? | . | . | . | .
CCOC(=O)c1oc2ccccc2c1CN1CCN(C(=O)c2ccccc2)CC1 | ? | 2.6 | ? | 3.55µM* | -2.3% | -19.5% | i
CCC(=O)NC(c1ccc(C)cc1)c1ccc2cccnc2c1O (centres undefined) | 2.5% | -98.5* | 11.2µM* | ? | 3.16µM* | ? | i
Cc1ccccc1N=C1C(=O)Nc2ccccc21 | -19.5% | -17.1 | 29.9% | . | -5.2% | 21.0% | .
Cn1c(=O)[nH]c(=O)c2c1nc(N1CCCCC1)n2CC(O)COc1ccc([N+](=O)[O-])cc1 (centres undefined) | -23.8% | 15.8 | . | 5.0% | . | 5.3% | .
COc1ccc(-c2cc(C(=O)N3CCN(c4ncccn4)CC3)c3ccccc3n2)cc1 | 12.3% | 23.3 | . | 10.5% | . | ? | .
CCN(C(=O)CSc1nnc(-c2cccc(Cl)c2)n1N)c1c(N)n(Cc2ccccc2)c(=O)[nH]c1=O | -8.8% | -30.9 | . | . | . | 0.5% | .
COc1ccccc1C(=O)NCC(=O)OC(C)C(=O)NC(=O)NC1CCCCC1 (centres undefined) | -16.5% | 35.9 | -6.9% | ? | 15.1% | 15.6% | i
SMILES | FMDV inh | HCMV inh | Lassa entry inh | SARS PLpro yeast-1 | MARV entry inh | HCV inh | SARS PLpro yeast-2
Cc1ccc2c(c1)N(C(=O)CCC(=O)NC1CCN(Cc3ccccc3)CC1)CC(C)O2 (centres undefined) | 0.0% | -6.8 | . | ? | . | -28.0% | i
CCOC(=O)C1CCCN(C(=O)/C=C/c2ccc(Cl)cc2)C1 (centres undefined) | -22.1% | -26.0 | ? | -0.9% | 1.8% | -2.5% | .
CN1CCN(C(=O)c2ccc(S(=O)(=O)c3ccc(Br)cc3)cc2)CC1 | -29.9% | ? | 11.3% | 11.2µM* | ? | ? | i
Cc1sc2ncnc(N/N=C/c3ccccc3O)c2c1C | 30.1% | -100.5* | 10.3µM* | 1.12µM* | 3.16µM* | ? | ?
Cc1ccccc1C(=O)Nc1ccc(C(=O)OCc2cc(=O)n3c4c(sc3n2)CCCC4)cc1 | -14.9% | -29.6 | ? | . | . | . | .
Cc1nnc(SCC(=O)NC(C)(C)C)n1C1CCCCC1 | -8.5% | 14.0 | -2.7% | 2.1% | 20.9% | 16.8% | .
O=C1CC(NS(=O)(=O)c2cccs2)CN1c1cccc(F)c1 (centres undefined) | -16.1% | -7.4 | 15.8% | 1.8% | 16.4%[46.1 µM] | -4.3%[8.37 µM] | .
COc1ccc(S(=O)(=O)NCCN2CCOCC2)c2ccccc12 | . | 30.0 | 5.2% | 20µM* | -0.4% | 17.4% | i
CN(C(=O)c1ccccc1-c1ncc[nH]1)C1CCCN(Cc2ccccc2F)C1 (centres undefined) | -3.8% | -0.1 | . | 15.8µM* | . | -0.3% | i
CCOC(=O)c1[nH]cnc1C(=O)N1CCN(C(=O)OC(C)(C)C)CC1 | -1.6% | 0.8 | . | ? | . | 3.9% | ?
CCN1C(=NCCc2cccnc2)N[C@H](CCc2ccccc2)[C@H](C(=O)OC)[C@H]1C | . | . | . | . | -16.2%[14.2 µM] | . | .
O=C(CNC(=S)NC(=O)c1ccccc1Br)c1ccccc1 | 1.4% | 13.8 | 9.2% | 2.3% | -17.7%[46.1 µM] | 16.8% | .
COc1ccccc1NC(=S)NNC(=O)c1nn(C)c(C)c1Br | 58.3% | -21.6 | 6.5% | 15.8µM* | 13.7% | 33.9% | i
COc1ccc(Cl)cc1N/C(N)=N/c1nc(C)cc(=O)[nH]1 | 1.1% | -0.7 | -30.0%[46.1 µM] | 1.1% | 3.8%[46.1 µM] | -10.7% | .
CC(=O)Nc1cccc(C(=O)OCc2ccc(C(=O)Oc3ccc(Cl)cc3)cc2)c1 | 7.3% | 43.9 | -8.0% | ? | -25.4% | 13.4% | i
CNC(=O)NC(=O)CN1C=NC2SC(c3ccccc3)C=C2C1=O (centres undefined) | . | . | . | . | -1.7%[46.1 µM] | . | .
Cc1ccccc1NCc1ccc(O)c2ncccc12 | ? | -97.5* | ? | ? | ? | ? | +
O=C(NNC(=O)c1cc(Cl)ccc1O)c1ccc(NS(=O)(=O)c2cccs2)cc1 | -6.2% | -1.8 | 1.1% | ? | 0.3% | -10.0% | ?

Compound activity from PubChem.
